# Source: PubChem BioAssay
# Records with an inconclusive call do not appear. Active and inactive are the calls of the source.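 How the source made its calls, unless noted: active means inhibition above 50%, about 3 SD of the validation set; inactive means the rest.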
# Tests used:
# [1] = yeast TOR pathway RPL19A-GFP modulators, primary screen, cell-based, S. cerevisiae, multiplex flow cytometry (AID 1862; in the data active means percent of DMSO control GFP below about 86%;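 further: lower values mimic rapamycin by blocking the RPL19A rise seen in DMSO cells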); details: S. cerevisiae RPL19A-GFP strain, flow cytometry fluorescence, 3 h; at 10 µM; stronger effect = lower value
# [2] = modulators of MEP2-GFP levels in yeast, primary screen, S. cerevisiae, multiplex flow cytometry (AID 1867;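 active means GFP response, as percent of the DMSO control, above the screen-wide mean plus 3 SD, about 139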;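 further: median GFP channel fluorescence of barcode-gated MEP2-GFP cells measured by flow cytometry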); details: S. cerevisiae MEP2-GFP strain, 3 h, at 10 µM, stronger effect = higher value, 100% means same as DMSO wells
# [3] = modulators of CIT2-GFP expression in yeast, primary screen, S. cerevisiae, GFP fusion, multiplex flow cytometry (AID 1870;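 active means percent response above a set limit, the screen-wide mean plus 3 SD, cut at about 130% in these data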;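 further: barcoded CIT2-GFP strain pooled with four other GFP strains with rapamycin as positive control; median GFP fluorescence per well over plate mean of DMSO wells so 100% = DMSO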); details: 3 h, at 10 µM, stronger effect = higher value
# [4] = modulators of LAP4-GFP expression in yeast, primary screen, S. cerevisiae, multiplex flow cytometry (AID 1873;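 active means GFP signal, as percent of the solvent control, above the screen mean plus 3 SD, about 149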); details: 3 h, at 10 µM, stronger effect = higher value
# [5] = modulators of AGP1-GFP expression in yeast TOR pathway, primary screen, cell-based, multiplex flow cytometry, S. cerevisiae (AID 1887;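 active means GFP signal above the screen-wide mean plus 3 SD, that is over about 124.5% of the solvent control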;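 further: AGP1-GFP fusion strain of S. cerevisiae within a five-strain barcoded multiplex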); details: 3 h, at 10 µM, stronger effect = higher value
# [6] = inhibitors of CD8+ T cell-vesicle binding, pilot screen, LFA-1/ICAM-1 modulator project, MLPCN validation set, flow cytometry (AID 2523;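 active means response below a set limit, under 55% cells CD8-positive and vesicle-bound, and CD8 cells' 90th-percentile brightness under 279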;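 on vesicle binding response: mean PE anti-B7-1 fluorescence of CD8+ cells relative to row control; 100% = QL9-loaded vesicles with DMSO vehicle in the same plate row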); details: 2C mouse CD8+ T cells, at 7 µM, stronger effect = lower value; double positive events: measured here: CD8+/vesicle+ event percentage
# [7] = biological target: Integrin beta-1 (Homo sapiens) + Integrin alpha-4 (Homo sapiens) (UniProt P13612+P05556); experiment: inhibition of HUTS-21 binding to VLA-4, pilot screen, VLA-4 allosteric modulator project, U937 cells, HUTS-21 mAb, flow cytometry, validation set (AID 2674); details: HUTS-21 LIBS mAb binding, at 6.7 µM, stronger effect = higher value, binding induced by LDV ligand;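 further: antibody binding induced by the VLA-4 ligand LDV present at three times its Kd; 0% = LDV ligand with antibody and no compound and 100% = antibody without LDV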
# [8] = superoxide lowering in aged yeast cells, pilot screen, validation compound set (AID 2706;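 active means superoxide response below 65% of plate, a cut near 3 SD across the whole screen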;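 further: yeast exposed to compound for one week at 30 degrees C before staining; 100% = mean of all compound wells on the same plate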); details: S. cerevisiae aging, superoxide DHE fluorescence; at 10 µM, stronger effect = lower value
# [9] = biological target: Beta-adrenergic receptor kinase 1 (Homo sapiens) (UniProt P25098); experiment: GRK2 binders displacing RNA aptamer, biochemical, validation, human GRK2, bead flow cytometry (AID 488806;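 active means aptamer binding inhibition above 30%, about 3 SD of noise from non-fluorescent compounds; inactive means inhibition at or below 30%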); details: bead-bound GRK2, FAM-aptamer displacement, at 10 µM, stronger effect = higher value
# [10] = biological target: AP-2 complex subunit beta (Homo sapiens) (UniProt P63010); experiment: inhibitors of arrestin peptide binding to AP2, pilot screen, biochemical, validation set, GST-AP2 beads, flow cytometry (AID 504541;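 active means inhibition above 54%, about 3 SD of non-fluorescent compounds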;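 further: AP2 carries R879A mutation and is captured from E. coli lysate; bead-bound FITC arrestin peptide fluorescence measuring arrestin peptide binding to AP2; 0% = DMSO wells and 100% = excess unlabeled arrestin peptide control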); details: FITC arrestin peptide, at 10 µM, stronger effect = higher value, AP2 beta2 appendage fragment, R879A mutant
# [11] = yeast V-ATPase proton transport modulators, S. cerevisiae, pHLuorin, HTS validation (AID 504600; in the data active means response above about 15%;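 further: plate controls were DMSO for no effect and reference compound for full effect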); details: S. cerevisiae pHLuorin cytosolic pH, at 10 µM, stronger effect = higher value
# [12] = system: anti-desmoglein-3 scFv antibody binding to human DSG3; experiment: inhibitors of anti-DSG3 scFv binding to DSG3, pilot screen, biochemical, validation compound set, bead-based, flow cytometry (AID 588368;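 active means binding below the plate cutoff, the plate median minus 3 SD, with a reading above zero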;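 further: signal is the median channel fluorescence of bead-bound GFP antibody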); details: Protein G beads, DSG3-Fc, scFv-GFP binding, at 10 µM, stronger effect = lower value
# [13] = inhibitors of fungal efflux pumps CDR1, CDR2, MDR1, pilot screen, validation compound set, multiplex, phenotypic (AID 588506;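 active means efflux inhibition above 0.42, the validation set average plus 4 SD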;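 further: Nile Red retained in cells so higher fluorescence means more efflux inhibition; 0 = negative control wells and 1 = enniatin B 25 µM full block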); details: S. cerevisiae pump-expressing triplex, Nile Red efflux flow cytometry; at 10 µM; stronger effect = higher value; the pumps come from Candida albicans
# [14] = biological target: ATP-binding cassette sub-family B member 6 (Homo sapiens) (UniProt Q9NP58); experiment: ABCB6 transporter inhibitors, pilot screen, K562-ABCB6 cells, flow cytometry, validation set (AID 588550;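 active means inhibition above the screen-wide mean plus 3 SD, about 51%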;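 further: 0% = DMSO wells and 100% = benzethonium chloride 70 µM positive control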); details: K562-ABCB6 porphyrin accumulation, 1 h, at 10 µM, stronger effect = higher value
# [15] = promoters of myeloid differentiation in arrested cells, primary screen, cell-based, GFP/MAC1 double positive, flow cytometry, validation set (AID 588685;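 active means differentiation response of at least 50%, scaled between solvent and reference control, from cells with both markers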;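 further: compound exposure lasts four days before antibody staining and flow analysis; 0% = DMSO wells and 100% = 5 µM fulvestrant positive control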); details: ER-HoxA9 marrow cells, stronger effect = higher value, normalized: vehicle 0, fulvestrant 100
# AP-2 complex subunit beta (Homo sapiens), sequence (P63010 whole entry, looked up, the tested form may be a part, one chain of several): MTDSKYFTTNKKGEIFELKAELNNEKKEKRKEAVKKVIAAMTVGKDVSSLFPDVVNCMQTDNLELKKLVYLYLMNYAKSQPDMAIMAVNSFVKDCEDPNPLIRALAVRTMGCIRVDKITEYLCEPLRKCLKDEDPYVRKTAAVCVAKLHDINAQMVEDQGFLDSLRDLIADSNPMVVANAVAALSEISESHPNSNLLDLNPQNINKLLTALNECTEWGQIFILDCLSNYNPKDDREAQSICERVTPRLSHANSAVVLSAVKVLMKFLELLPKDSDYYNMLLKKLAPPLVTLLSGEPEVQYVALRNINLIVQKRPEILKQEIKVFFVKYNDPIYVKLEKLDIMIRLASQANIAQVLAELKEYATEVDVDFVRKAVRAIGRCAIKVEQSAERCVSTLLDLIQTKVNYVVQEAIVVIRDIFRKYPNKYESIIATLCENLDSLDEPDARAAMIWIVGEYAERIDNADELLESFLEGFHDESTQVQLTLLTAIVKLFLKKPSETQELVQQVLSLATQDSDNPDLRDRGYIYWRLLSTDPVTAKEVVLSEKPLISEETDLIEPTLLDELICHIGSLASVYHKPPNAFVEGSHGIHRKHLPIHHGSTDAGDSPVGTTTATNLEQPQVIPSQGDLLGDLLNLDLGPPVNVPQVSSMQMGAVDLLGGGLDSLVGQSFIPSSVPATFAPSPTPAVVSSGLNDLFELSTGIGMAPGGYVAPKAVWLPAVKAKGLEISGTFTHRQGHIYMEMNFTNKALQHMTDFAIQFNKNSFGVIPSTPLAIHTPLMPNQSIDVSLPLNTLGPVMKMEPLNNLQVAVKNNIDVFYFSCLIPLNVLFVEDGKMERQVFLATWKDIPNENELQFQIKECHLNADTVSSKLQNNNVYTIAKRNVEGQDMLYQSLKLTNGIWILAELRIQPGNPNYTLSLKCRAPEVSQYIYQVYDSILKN
# Integrin beta-1 (Homo sapiens) + Integrin alpha-4 (Homo sapiens), sequence (P05556 whole entry, looked up): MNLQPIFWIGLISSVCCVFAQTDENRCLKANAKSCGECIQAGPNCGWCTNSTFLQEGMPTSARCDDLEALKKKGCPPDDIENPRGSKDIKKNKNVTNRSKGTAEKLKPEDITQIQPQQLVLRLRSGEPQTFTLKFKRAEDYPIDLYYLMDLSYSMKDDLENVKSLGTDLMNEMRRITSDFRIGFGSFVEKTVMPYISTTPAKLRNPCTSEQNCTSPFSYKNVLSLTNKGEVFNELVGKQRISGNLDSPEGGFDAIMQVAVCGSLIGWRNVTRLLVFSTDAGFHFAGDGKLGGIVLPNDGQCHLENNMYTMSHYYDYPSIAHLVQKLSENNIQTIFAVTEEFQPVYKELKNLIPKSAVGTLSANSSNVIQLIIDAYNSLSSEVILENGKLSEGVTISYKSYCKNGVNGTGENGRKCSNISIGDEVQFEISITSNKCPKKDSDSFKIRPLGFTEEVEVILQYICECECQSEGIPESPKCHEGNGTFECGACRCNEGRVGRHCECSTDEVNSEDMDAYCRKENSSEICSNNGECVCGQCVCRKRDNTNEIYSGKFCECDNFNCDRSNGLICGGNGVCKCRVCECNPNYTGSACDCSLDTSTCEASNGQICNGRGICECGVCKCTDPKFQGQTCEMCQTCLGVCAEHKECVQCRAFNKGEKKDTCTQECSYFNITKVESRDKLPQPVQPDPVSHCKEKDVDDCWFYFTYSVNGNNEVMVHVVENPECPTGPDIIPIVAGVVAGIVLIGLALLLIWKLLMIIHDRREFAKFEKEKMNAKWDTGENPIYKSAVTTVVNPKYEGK
# Integrin beta-1 (Homo sapiens) + Integrin alpha-4 (Homo sapiens), sequence (P13612 whole entry, looked up): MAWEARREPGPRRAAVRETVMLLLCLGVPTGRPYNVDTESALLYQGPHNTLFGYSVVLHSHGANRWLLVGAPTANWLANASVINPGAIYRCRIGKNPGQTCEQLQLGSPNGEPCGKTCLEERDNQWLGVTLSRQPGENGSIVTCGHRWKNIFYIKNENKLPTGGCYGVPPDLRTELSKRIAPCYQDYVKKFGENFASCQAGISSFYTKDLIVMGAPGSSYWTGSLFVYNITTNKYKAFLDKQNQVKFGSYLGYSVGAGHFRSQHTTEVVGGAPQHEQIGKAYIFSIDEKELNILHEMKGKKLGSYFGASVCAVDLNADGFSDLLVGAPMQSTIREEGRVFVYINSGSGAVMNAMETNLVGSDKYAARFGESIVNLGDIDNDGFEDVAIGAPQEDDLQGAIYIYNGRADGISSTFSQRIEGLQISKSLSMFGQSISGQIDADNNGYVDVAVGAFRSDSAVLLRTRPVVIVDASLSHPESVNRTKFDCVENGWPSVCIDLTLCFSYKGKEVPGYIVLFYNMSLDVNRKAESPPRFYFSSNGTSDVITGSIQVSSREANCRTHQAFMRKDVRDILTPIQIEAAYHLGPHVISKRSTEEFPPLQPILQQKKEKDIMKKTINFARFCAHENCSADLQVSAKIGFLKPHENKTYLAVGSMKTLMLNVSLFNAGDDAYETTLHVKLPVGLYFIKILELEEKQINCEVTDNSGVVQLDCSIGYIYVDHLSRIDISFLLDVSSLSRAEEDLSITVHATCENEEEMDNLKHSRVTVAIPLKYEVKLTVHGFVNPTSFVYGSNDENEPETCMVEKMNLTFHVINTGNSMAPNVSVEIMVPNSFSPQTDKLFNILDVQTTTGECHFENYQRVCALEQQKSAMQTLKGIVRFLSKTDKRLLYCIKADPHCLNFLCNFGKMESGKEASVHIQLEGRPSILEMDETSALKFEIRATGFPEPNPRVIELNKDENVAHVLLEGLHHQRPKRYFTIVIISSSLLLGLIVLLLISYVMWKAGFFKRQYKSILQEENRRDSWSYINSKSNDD
# Beta-adrenergic receptor kinase 1 (Homo sapiens), sequence (P25098 whole entry, looked up): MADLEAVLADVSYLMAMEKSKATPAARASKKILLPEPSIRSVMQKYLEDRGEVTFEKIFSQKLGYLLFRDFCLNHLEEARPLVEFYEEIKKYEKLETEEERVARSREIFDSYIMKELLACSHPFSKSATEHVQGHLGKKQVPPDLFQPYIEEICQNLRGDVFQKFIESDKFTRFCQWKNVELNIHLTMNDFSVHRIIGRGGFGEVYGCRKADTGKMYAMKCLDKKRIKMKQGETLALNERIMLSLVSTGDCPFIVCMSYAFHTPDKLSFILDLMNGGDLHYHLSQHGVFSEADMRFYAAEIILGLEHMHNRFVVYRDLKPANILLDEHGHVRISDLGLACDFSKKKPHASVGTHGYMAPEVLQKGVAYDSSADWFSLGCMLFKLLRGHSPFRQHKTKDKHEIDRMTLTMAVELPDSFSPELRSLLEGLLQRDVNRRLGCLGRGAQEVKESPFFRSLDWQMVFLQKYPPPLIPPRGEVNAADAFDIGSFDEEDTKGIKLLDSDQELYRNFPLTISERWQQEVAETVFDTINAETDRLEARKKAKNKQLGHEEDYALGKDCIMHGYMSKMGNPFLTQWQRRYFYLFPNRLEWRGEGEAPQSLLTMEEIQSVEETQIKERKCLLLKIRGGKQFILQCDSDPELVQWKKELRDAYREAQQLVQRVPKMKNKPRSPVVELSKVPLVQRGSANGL
# ATP-binding cassette sub-family B member 6 (Homo sapiens), sequence (Q9NP58 whole entry, looked up): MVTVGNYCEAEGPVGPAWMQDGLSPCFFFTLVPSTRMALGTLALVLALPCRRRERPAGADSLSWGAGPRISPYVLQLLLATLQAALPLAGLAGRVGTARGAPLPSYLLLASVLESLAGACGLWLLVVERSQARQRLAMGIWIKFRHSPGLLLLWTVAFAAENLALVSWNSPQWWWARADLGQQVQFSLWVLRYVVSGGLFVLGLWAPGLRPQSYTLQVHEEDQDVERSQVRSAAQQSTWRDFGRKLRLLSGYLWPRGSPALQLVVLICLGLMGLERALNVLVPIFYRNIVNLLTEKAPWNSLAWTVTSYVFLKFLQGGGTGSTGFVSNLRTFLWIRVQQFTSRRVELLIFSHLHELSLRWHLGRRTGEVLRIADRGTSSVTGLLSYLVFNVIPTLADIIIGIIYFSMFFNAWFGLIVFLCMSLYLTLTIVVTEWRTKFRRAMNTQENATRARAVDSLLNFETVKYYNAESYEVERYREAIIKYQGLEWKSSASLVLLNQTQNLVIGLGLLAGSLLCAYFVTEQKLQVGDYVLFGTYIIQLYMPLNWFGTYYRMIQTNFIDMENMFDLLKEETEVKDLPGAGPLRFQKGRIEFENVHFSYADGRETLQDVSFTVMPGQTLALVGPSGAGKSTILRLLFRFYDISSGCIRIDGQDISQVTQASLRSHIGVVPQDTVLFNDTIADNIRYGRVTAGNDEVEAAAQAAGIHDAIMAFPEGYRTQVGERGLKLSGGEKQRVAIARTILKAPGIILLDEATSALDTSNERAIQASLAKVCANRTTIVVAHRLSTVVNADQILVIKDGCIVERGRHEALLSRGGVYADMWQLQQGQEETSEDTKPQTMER
Structure (SMILES),percent of DMSO control GFP [1],GFP response vs DMSO [2],percent response of DMSO control [3],GFP response vs DMSO [4],"GFP response, % of DMSO [5]",double positive events [6],vesicle binding response [6],inhibition [7],superoxide response (% of plate) [8],aptamer binding inhibition [9],inhibition [10],response [11],binding (% of control) [12],efflux inhibition (fraction of control) [13],inhibition [14],differentiation response [15]
CCOc1cccc(N2C(=O)CC(N(CCc3ccc(OC)c(OC)c3)C(=O)CC)C2=O)c1 (stereo unspecified),101% (inactive),105% (inactive),104% (inactive),98.4% (inactive),100% (inactive),59.7%,184% (inactive),0% (inactive),94% (inactive),2% (inactive),27.3% (inactive),-1.88% (inactive),100% (inactive),-0.2 (inactive),5% (inactive),-18% (inactive)
CN(C)C(=O)C12CCC(C)(c3nc4ccccc4nc31)C2(C)C (stereo unspecified),104% (inactive),101% (inactive),106% (inactive),99.4% (inactive),99.3% (inactive),62.9%,190% (inactive),0.69% (inactive),95.4% (inactive),-1% (inactive),9.98% (inactive),1.66% (inactive),103% (inactive),-0.09 (inactive),5% (inactive),1.41% (inactive)
CN(C)c1nc(N(C)C)nc(N(C)C)n1,94.6% (inactive),103% (inactive),97.9% (inactive),97.4% (inactive),94.2% (inactive),63%,181% (inactive),5.36% (inactive),95.5% (inactive),0% (inactive),47.8% (inactive),-8.12% (inactive),99.3% (inactive),0.78 (active),9% (inactive),14.3% (inactive)
Cc1ccc2c(c1)OC(=O)CC2c1ccccc1 (stereo unspecified),100% (inactive),104% (inactive),96.9% (inactive),102% (inactive),99.6% (inactive),58%,168% (inactive),12.8% (inactive),111% (inactive),5% (inactive),31.1% (inactive),-9.91% (inactive),95.6% (inactive),0.06 (inactive),0% (inactive),-11.5% (inactive)
COc1ccc2nc(Nc3nc(CSc4ccc(C)cc4)cc(=O)[nH]3)nc(C)c2c1,99% (inactive),103% (inactive),98.8% (inactive),90.3% (inactive),104% (inactive),63.5%,217% (inactive),8.15% (inactive),104% (inactive),0% (inactive),8.24% (inactive),-0.97% (inactive),103% (inactive),-0.43 (inactive),6% (inactive),-24.4% (inactive)
COC(=O)C1=C(C)NC(C)=C(C(=O)OC)C1c1ccccc1[N+](=O)[O-],102% (inactive),104% (inactive),102% (inactive),108% (inactive),94.6% (inactive),53.9%,186% (inactive),5.36% (inactive),93.7% (inactive),-2% (inactive),34.7% (inactive),-7.73% (inactive),104% (inactive),-0.39 (inactive),12% (inactive),-8.27% (inactive)
O=C(O)CCCCCCCC(=O)O,100% (inactive),99.9% (inactive),90% (inactive),117% (inactive),97.5% (inactive),58.5%,171% (inactive),-6.77% (inactive),101% (inactive),4% (inactive),12.5% (inactive),0.2% (inactive),99% (inactive),0.14 (inactive),-18% (inactive),24% (inactive)
O=C(c1ccc(-c2ccccc2)c(F)c1)C1CCCN(C(=O)c2cncs2)C1 (stereo unspecified),100% (inactive),103% (inactive),95.9% (inactive),108% (inactive),91.8% (inactive),49.8%,157% (inactive),11.9% (inactive),132% (inactive),7% (inactive),-11% (inactive),13.7% (inactive),101% (inactive),-0.47 (inactive),9% (inactive),-14.7% (inactive)
CCN(CC)Cc1c[nH]c2c(C(=O)OC)cccc12,98.8% (inactive),104% (inactive),105% (inactive),102% (inactive),99.1% (inactive),60.2%,183% (inactive),10% (inactive),98.4% (inactive),0% (inactive),12.3% (inactive),-5.36% (inactive),105% (inactive),-0.28 (inactive),7% (inactive),-24.4% (inactive)
O=C(c1ccc(F)cc1)[C@@H]1[C@@H](C(=O)c2ccccc2)[C@@]2(C(=O)Nc3ccccc32)[C@H]2c3ccccc3C=CN12,102% (inactive),93.8% (inactive),106% (inactive),102% (inactive),102% (inactive),43.2%,172% (inactive),-183% (inactive),121% (inactive),-3% (inactive),-24.7% (inactive),2.83% (inactive),100% (inactive),0.03 (inactive),3% (inactive),-19.6% (inactive)
O=C(O)/C=C/c1ccc(O)c(O)c1,101% (inactive),104% (inactive),106% (inactive),95.4% (inactive),99.9% (inactive),52.4%,173% (inactive),23.1% (inactive),106% (inactive),8% (inactive),4.2% (inactive),-0.83% (inactive),95.4% (inactive),0.18 (inactive),4% (inactive),-0.2% (inactive)
